# RORg inh = qHTS for inhibitors of ROR gamma transcriptional activity. hit rate 5.4% among 310,000. Potency, µM (series often up to 53.6 µM), for inactives: at the top dose activity change, negative = inhibition, most hits filed as inhibitors. Nuclear receptor ROR-gamma (Mus musculus), P51450. Drosophila S2 Gal4-RORgamma UAS-luciferase reporter, 20 h; also: potency is read from the fitted curve at half-maximal effect; nearly all actives have a fitted effect of over 60% in size
#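 In this cell-based reporter format, copper sulfate (700 uM final) drives Gal4–ROR gamma fusion expression from a metallothionein promoter in Drosophila Schneider cells; compounds preincubated 1 hr, reporter read after 20 hr at ambient temperature.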
# VP16 counter = VP16 counterscreen qHTS for inhibitors of ROR gamma transcriptional activity; hit rate 3.5% among 310,000; Potency, µM (doses to about 53.6 µM), for inactives: top-dose activity, negative = inhibition, actives largely listed as inhibitors; Drosophila S2 Gal4-VP16 UAS-luciferase, luminescence, 20 h;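 also: Gal4-VP16 expression switched on by copper sulfate through the metallothionein promoter; potency is read from the fitted curve at half-maximal effect; nearly all actives have a fitted effect of over 50% in size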
# PKM2 act = qHTS Assay for Activators of Human Muscle isoform 2 Pyruvate Kinase; purified PKM2, Kinase-Glo ATP luminescence, activation; response scale: 0% is enzyme alone, no compound; Pyruvate kinase PKM (Homo sapiens), P14618; Potency, µM (series often up to 57.5 µM), without a hit: top-dose activation, actives largely listed as activators; hit rate 0.34% among 260,000; AID 1631, 2009; also: potency is read from the fitted curve at half-maximal effect; nearly all actives have a fitted effect of over 55% in size
#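 hPK-M2, >95% pure; 0.1 mM ADP / 0.5 mM PEP final; imidazole pH7.2 buffer w/ 7 mM MgCl2, 50 mM KCl; 1 h RT; Kinase-Glo lum. Intermediate enzyme activity for dual inhibitor/activator qHTS.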
# Six1-Eya2 inh = qHTS Assay for Inhibitors of the Six1/Eya2 Interaction. AlphaScreen GST-Six1/His-Eya2 binding, biochemical; hits give low values. activity change, % (concentration not given with the values). hit rate 0.56% among 360,000; in the data active = activity change below about -65%; inconclusive = mostly about -30% to -63%
# Target sequence (O00167 whole entry, looked up): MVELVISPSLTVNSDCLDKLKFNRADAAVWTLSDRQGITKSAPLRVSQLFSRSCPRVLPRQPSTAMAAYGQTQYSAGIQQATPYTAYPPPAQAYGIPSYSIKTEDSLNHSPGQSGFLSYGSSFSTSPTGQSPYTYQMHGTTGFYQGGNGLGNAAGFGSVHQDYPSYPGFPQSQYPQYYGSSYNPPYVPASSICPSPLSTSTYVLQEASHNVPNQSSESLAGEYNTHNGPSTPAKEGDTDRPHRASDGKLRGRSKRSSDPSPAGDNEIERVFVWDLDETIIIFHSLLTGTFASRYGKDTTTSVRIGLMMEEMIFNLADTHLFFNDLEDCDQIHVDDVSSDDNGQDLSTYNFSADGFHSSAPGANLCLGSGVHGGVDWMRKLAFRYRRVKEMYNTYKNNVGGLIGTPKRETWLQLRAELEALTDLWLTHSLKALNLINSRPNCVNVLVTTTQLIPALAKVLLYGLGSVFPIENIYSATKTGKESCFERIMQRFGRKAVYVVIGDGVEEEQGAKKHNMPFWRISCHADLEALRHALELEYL
# Target sequence (Q15475 whole entry, looked up): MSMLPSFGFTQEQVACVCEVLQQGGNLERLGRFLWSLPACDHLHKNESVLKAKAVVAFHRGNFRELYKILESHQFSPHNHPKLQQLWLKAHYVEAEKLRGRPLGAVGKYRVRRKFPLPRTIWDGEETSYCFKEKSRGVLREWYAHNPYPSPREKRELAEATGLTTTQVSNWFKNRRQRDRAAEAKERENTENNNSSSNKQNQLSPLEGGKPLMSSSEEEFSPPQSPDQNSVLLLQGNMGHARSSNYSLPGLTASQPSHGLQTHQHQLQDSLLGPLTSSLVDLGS
#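 AlphaScreen with GST-Six1 and His-Eya2 (5X mix: 250 nM and 500 nM), glutathione donor and nickel acceptor beads; buffer 50 mM Tris pH 8.0, 300 mM NaCl, 1 mM TCEP; 1 h at 37 C in the dark.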
# CtBP-E1A blk = qHTS Assay for Inhibitors of the CtBP/E1A Interaction. CtBP / adenovirus E1A interaction (AlphaScreen). activity change, % (test concentration not listed). AlphaScreen GST-E1A/His-CtBP binding, 1536-well; hits give low values. AID 651724, 2012. hit rate 0.49% among 340,000; in the data active = activity change below about -65%; inconclusive = mostly about -30% to -63%
#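 GST-E1A and His-tagged CtBP (125 nM each as 5X stock) were preincubated with pin-transferred compound for 2 h at 37 °C in the dark, then glutathione donor and nickel acceptor beads were added for 1 h before AlphaScreen reading.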
# Starred values were filed as active, the others as inactive; ? = inconclusive; · = no result shown; [ ] = dose if it differs, or a comment. Sampled rows, rich in hits. Any-hit rate of the full collection: about 5.6%. Unless noted, calls follow the shape of the dose curve; as a rule, active = well fitted curve in the direction sought with a large enough effect; inconclusive = small, poorly fitted or top-dose-only effect, or another doubt; inactive = no such curve, though single readings can be large; an effect the other way counts as inactive or inconclusive. % is scaled to controls: 0 for no effect and ±100 for the full control effect.
SMILES,RORg inh,VP16 counter,PKM2 act,Six1-Eya2 inh,CtBP-E1A blk
CC1(C(=O)NC(=S)N(CCC#N)c2ccccc2)CC1(Cl)Cl (stereo unspecified),12.6µM*,?,0.0%,3.5,16.0
CCOC(=O)c1ccc(NC(=O)c2cc(C)nc3ccccc23)cc1,?,-0.2%,0.4%,0.6,-1.7
Cc1ccc(OCCCC(=O)Nc2nc3ccccc3[nH]2)cc1,6.31µM*,-5.0%,-4.6%,-11.5,12.5
COc1c2c(c(CCC(=O)O)c3c1C=CC(C)(C)O3)OC(C)(C)C=C2,·,·,·,-4.2,5.5
CC1(c2nc3ccccc3[nH]2)CCC(=O)N1C1CC1 (stereo unspecified),·,·,·,1.9,0.5
CSc1ncccc1C(=O)N1CCCC(N2CCN(c3ccccc3C)CC2)C1 (stereo unspecified),·,·,·,-5.4,-6.3
C[C@]12C[C@@](C)(C=C1/C=C/c1ccc(C(F)(F)F)cc1)C(=O)C[C@H]2c1ccc(C(F)(F)F)cc1,0.4%,0.5%,·,·,·
COc1ccc(NC(=O)CSc2ncn(-c3ccccc3)n2)cc1Cl,-21.9%,-0.7%,14.1µM*,15.6,31.4
C=CCNC(=O)/C(C#N)=C/c1cc(Br)ccc1OC,12.6µM*,?,-0.5%,-4.3,-2.1
CCN(CC)C1CC(=O)N(c2cccc(C)c2)C1=O (stereo unspecified),-142.5%,7.08µM*,9.8%,·,·
COc1cccc(N2CCN(C(=S)Nc3cc(C)cc(C)c3)CC2)c1,3.98µM*,-2.0%,-0.6%,1.1,9.1
COCCNC(=O)C(c1ccc(C)cc1)N(C(=O)CCC(=O)Nc1ccccn1)C1CCCCC1 (stereo unspecified),-4.8%,4.1%,·,6.2,-5.7
Cc1noc(C)c1-c1ccc2ncnc(NCc3ccccc3F)c2c1,-9.3%,11.2µM*,·,·,·
NC(N)=Nc1nc2cc([N+](=O)[O-])ccc2o1,-3.2%,-14.4%,-3.6%,-10.3,4.8
C/C(CC(C)C)=N/Nc1ccc([N+](=O)[O-])cc1[N+](=O)[O-],27.3%,-6.7%,-0.2%,?,·
COc1cccc(NC(=O)c2cccc(Cl)c2)c1,·,·,·,9.7,8.4
C=CCn1c(-c2ccccc2)n[nH]c1=S,?,-0.3%,10.8%,-2.1,-1.5
CC(=O)c1cccc(NC(=O)COC(=O)Cc2ccc(Cl)cc2)c1,·,·,·,3.6,3.1
Cc1ccc(O)c(N=CC2=C(O)c3ccccc3C2=O)c1,3.98µM*,7.08µM*,-0.3%,?,?
CN1C(=O)c2cccc3c(S(=O)(=O)Nc4ccc(O)c(C(=O)O)c4)ccc1c23,-12.9%,-0.7%,·,-71.9*,?
COc1cccc(NC(=S)NC(=O)c2cccnc2)c1,20µM*,-93.9%,-1.1%,-1.5,5.5
COc1ccccc1C(=O)Nc1ccc(NC(=O)c2ccco2)cn1,26.6%,-2.0%,·,-8.1,-4.8
CCOc1cc(/C=N/Nc2nncc(-c3ccccc3)n2)ccc1O,-7.4%,4.9%,-3.3%,-20.3,-25.3
Cc1ccc2cccc(NC(=S)NC(=O)c3ccn(C)n3)c2n1,5.01µM*,5.62µM*,7.2%,-13.2,-17.4
Cc1ccc(C(C)C)c(OCc2ccc(-c3nnco3)cc2)c1,3.98µM*,?,-0.1%,2.9,-0.1
c1ccc(-c2nc3nonc3nc2-c2ccccc2)cc1,11.2µM*,?,-2.3%,-26.3,?
CN(Cc1ccccc1)S(=O)(=O)c1ccc(C(=O)Nc2nnc(C3CC3)o2)cc1,0.282µM*,0.562µM*,0.7%,-1.5,-15.7

# From PubChem BioAssay
